AmpC inh detg – AmpC beta-lactamase inhibition with detergent present. P00811. AmpC hydrolysis of nitrocefin, absorbance 480 nm, 0.01% Triton. Potency, µM (titrated, usually from 114 µM), for the others: at the highest dose activity change, negative = inhibition, usual class: inhibitors. 0.041% of 370,000 active;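 also: 0% = no-compound wells and -100% = no-enzyme wells; nearly all actives have a fitted effect of over 25% in size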
Target sequence (P00811 whole entry, looked up): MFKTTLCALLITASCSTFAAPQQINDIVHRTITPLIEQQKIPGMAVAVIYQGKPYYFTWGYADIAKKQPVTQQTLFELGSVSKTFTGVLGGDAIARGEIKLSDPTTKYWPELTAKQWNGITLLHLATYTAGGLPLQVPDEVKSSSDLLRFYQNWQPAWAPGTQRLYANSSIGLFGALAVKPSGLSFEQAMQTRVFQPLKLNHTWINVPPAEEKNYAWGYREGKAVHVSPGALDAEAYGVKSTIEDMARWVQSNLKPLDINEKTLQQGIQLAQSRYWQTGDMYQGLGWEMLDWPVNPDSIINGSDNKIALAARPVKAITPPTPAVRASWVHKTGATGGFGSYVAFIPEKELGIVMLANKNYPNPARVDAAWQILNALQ
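AmpC (5.3 nM in the dispensed reagent) in 20 mM phosphate pH 7.0 with 0.01% (detergent screen) or 0.0001% Triton X-100 was preincubated with compounds for 15 min at room temperature. Nitrocefin was then added from an 800 uM solution, and hydrolysis was followed at 480 nm.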
Sm TGR inh – inhibitors of Schistosoma mansoni thioredoxin glutathione reductase | Q962Y6 | purified TGR, DTNB reduction, TNB absorbance 405 nm | Potency, µM (highest dose often 114 µM), inactives show at the highest dose activity change, negative = inhibition, usual class: inhibitors | 3% of 360,000 active | AID 485364; also: nearly all actives have a fitted effect of over 60% in size
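Kinetic colorimetric format: TGR-catalysed, NADPH-driven DTNB reduction monitored via TNB absorbance. Enzyme dispensed at 20 nM; compound exposure 15 min at room temperature before reaction start.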
AmpC inh no detg – inhibitors of E. coli AmpC beta-lactamase without detergent; AmpC nitrocefin hydrolysis, absorbance 480 nm, 0.0001% Triton; Potency, µM (titrated, usually from 57.1 µM), without a hit: top-dose activity change, negative = inhibition, hits mostly inhibitors; 0.52% of 330,000 active;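 also: plate controls were no compound for no effect and no enzyme for full effect; nearly all actives have a fitted effect of over 20% in size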
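20 mM phosphate pH 7.0 + 0.01% (detergent screen) or 0.0001% Triton X-100; 5.3 nM AmpC reagent; cpd preinc 15 min RT; nitrocefin (800 uM stock) to start; A480 q20 s × 4 min; Activity was normalised to no-enzyme and no-compound control wells.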
* marks the source's active call; other numbers are inactive results; ? = inconclusive; / = not tested or not shown; ! = not confirmed by another sample. Most compounds without a hit are left out; they make up all but 3.3% or so of the library. Calls follow the shape of the dose curve; as a rule, active = well fitted curve in the direction sought with a large enough effect; inconclusive = small, poorly fitted or top-dose-only effect, or another doubt; inactive = no such curve, though single readings can be large; an effect the other way counts as inactive or inconclusive. Unless noted, % is scaled to controls: 0 for no effect and ±100 for the full control effect; potency is read from the fitted curve at half-maximal effect.

SMILES	AmpC inh detg	Sm TGR inh	AmpC inh no detg
Cc1ccc(NC(=O)CCn2c(=O)c3cccn3c3ccccc32)c(Cl)c1	5%	-14%	/
O=C(NCCc1ccc(Cl)cc1)C(=O)NCC(c1ccc2c(c1)OCO2)N1CCOCC1 (configuration not stated)	3%	10%	/
COc1cccc(N2CCN(C(=O)c3cnc4c(-c5ccccc5)c(C)nn4c3C)CC2)c1	8%	0%	/
COc1ccc(N2CCN(C(=O)CCCC(=O)c3ccccc3)CC2)cc1	?	3%	90%
CCCC(O)(CCN1CCCCC1)c1ccc(OCC)cc1 (configuration not stated)	0%	4µM*	-5%
COc1ccc(Cl)cc1NC(=O)CC1CCCC1	-7%	-11%	-28%
Cc1cccc(-c2nc(C)c(CCNC(=O)C(=O)Nc3ccc(C)c(C)c3)s2)c1	-6%	-2%	/
O=C(CSc1ccc(-c2cccnc2)nn1)Nc1ccc(F)cc1F	-1%	7.1µM*	1%
CC(=O)c1ccc2c(c1)C1C=CCC1C(C(=O)O)N2 (configuration not stated)	?	?	10%
CC(=O)Nc1ccc(N(C(=O)c2cnccn2)C(C(=O)NC2CCCCC2)c2ccc(F)cc2)cc1 (configuration not stated)	8%	7%	129%
O=C1NC(=O)C(=Cc2ccc(-c3ccc(S(=O)(=O)N4CCOCC4)cc3)o2)C(=O)N1	-1%	?	-11%
Cn1cc(S(=O)(=O)N2CCOCC2)cc1C(=O)Nc1ccc(Cl)c(C(F)(F)F)c1	10%	?	/
Cc1ccccc1C(=O)N/N=C/c1ccc([N+](=O)[O-])s1	?	-35%	-26%
CNC(=O)c1nnsc1S(=O)(=O)c1ccc(Cl)cc1	?	0.28µM*	?
COc1ccc(CCNC(=O)CN(c2cc(OC)ccc2OC)S(=O)(=O)c2ccccc2)cc1	-7%	0%	47%
Cc1ccc(NC(=O)CSc2nc3ccccc3c3nc(CCn4c(C)nc5ccccc54)nn23)cc1F	-4%	-1%	/
S=c1[nH]nc(Nc2cccc3ccccc23)s1	-6%	9%	28µM*
Cc1onc(-c2c(Cl)cccc2Cl)c1NC(=O)NNc1ccccc1	-4%	-12%	-21%
O=C(CCCN1C(=O)c2ccccc2C1=O)Oc1ccc(F)cc1	0%	-16%	-8%
N#Cc1c(Cl)nc(Cl)c2c1CCN(Cc1ccccc1)C2	?	35µM*	-22%
O=C(O)c1ccccc1-c1ccccc1C(=O)NCc1ccco1	1%	50µM*	-22%
CCOC(=O)N1CCN(C(=O)CS(=O)(=O)c2cn(Cc3ccccc3Cl)c3ccccc23)CC1	?	-24%	4µM*
O=C(NCc1ccc2c(c1)OCO2)c1cc2c(s1)CSC2	-14%	-12%	-34%
Oc1ccc(CN2CCCCC2)c2cccnc12	-1%	0%	-17%
CCOC(=O)c1noc2ncnc(NCc3ccccc3OC)c12	25%	-3%	/
SMILES	AmpC inh detg	Sm TGR inh	AmpC inh no detg
Cc1cccc(NC(=O)Nc2ccc(S(N)(=O)=O)cc2)c1	2%	-11%	-44%
O=C(/C=C/c1ccccc1)Nc1ccc(CN2CCOCC2)cc1	-14%	-1%	-26%
O=C(NC1CCCC1)c1ccc(CS(=O)Cc2ccccc2Cl)o1 (configuration not stated)	4%	32µM*	-5%
Cc1c(Cl)cccc1NC(=S)NCCN1CCOCC1	?	0%	-20%
COc1cc(-c2nc(Cn3nnc(C(=O)Nc4cccc(Cl)c4)c3C)c(C)o2)cc(OC)c1OC	21%	-1%	/
CC(C)c1ccc(NC(=O)Cn2cc(S(=O)(=O)Cc3cccc(Cl)c3)c3ccccc32)cc1	-5%	2%	/
Cc1ccc(C)c(S(=O)(=O)ON2C(=O)c3ccccc3C2=O)c1	50µM*	0.89µM*	-13%
CCN(c1ccccc1)S(=O)(=O)c1ccc(OC)c(NC(=O)c2c(C)noc2C)c1	-9%	-1%	-24%
COc1cc(NC(=O)C(CC(C)C)N2Cc3ccccc3C2=O)cc(OC)c1 (configuration not stated)	-1%	-12%	/
CCN(C(=O)c1oc2ccc(S(=O)(=O)N3CCCCCC3)cc2c1C)c1ccccc1	11%	7%	/
CCOc1ccc(NC(=O)c2cc(S(=O)(=O)N3CCc4ccccc43)ccc2F)cc1	-3%	0%	/
Cc1ccccc1NC(=O)/C(=C/c1ccco1)c1ccccc1	-9%	?	-28%
